Five compounds from the supplement of paper PMC6897291 can be followed below.

This experiment deals with RIVA. The experiment in a line: growth inhibition by drug plus 177Lu-lilotomab satetraxetan (1 - RLU/untreated control) (fraction); higher = stronger inhibition. The note with it: 177Lu-lilotomab satetraxetan 0.5 ug/ml. How it is done: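 RIVA (RI-1) ABC-DLBCL cells were pretreated or not for 18 h with 0.5 ug/ml 177Lu-lilotomab satetraxetan (600 MBq/mg), washed and seeded (3000 cells/well) on 384-well plates pre-printed with the Selleck Cambridge Cancer Compound library. Viability was read by RealTime-Glo luminescence on days 3-6 after seeding. Effect = 1 - RLU/mean RLU of the 48 untreated no-drug control wells per plate; Bliss score = (M-E)/(1-Fa).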

Structures are written as SMILES. Several values for one entry are separate records, joined by “and”; a condition that tells them apart may be missing. Equal entries are not always repeated.

As to `O=C1c2ccccc2C(=O)c2c(NCCc3ccc(O)cc3)ccc(NCCc3ccc(O)cc3)c21`, the “growth inhibition by drug plus 177Lu-lilotomab satetraxetan” value (“growth inhibition” below) is 0.317 (10 nM, time (day): 3); 0.429 (10 nM, time (day): 4); 0.456 (10 nM, time (day): 5); 0.479 (10 nM, time (day): 6); 0.329 (100 nM, time (day): 3); 0.437 (100 nM, time (day): 4). Besides, the “growth inhibition” value was 0.433 (100 nM, time (day): 5) and 0.44 (100 nM, time (day): 6).

Consider `COc1ccc2c(c1)CCC1C2CCC2(C)C(NCCCCCCN3C(=O)C=CC3=O)CCC12` (stereo not given), for which the “growth inhibition” value was determined as 0.506 (10 nM, time (day): 3); 0.561 (10 nM, time (day): 4); 0.586 (10 nM, time (day): 5); 0.598 (10 nM, time (day): 6); 0.502 (100 nM, time (day): 3); 0.567 (100 nM, time (day): 4). Besides, the “growth inhibition” value runs as follows: (100 nM, time (day): 5) 0.571; (100 nM, time (day): 6) 0.58.

For the compound `C/C(=C\C(=O)Nc1ccccc1C(=O)O)c1ccc2ccccc2c1`, the “growth inhibition” value runs as follows: (10 nM, time (day): 3) 0.404 and 0.42; (10 nM, time (day): 4) 0.545 and 0.538; (10 nM, time (day): 5) 0.571 and 0.547; (10 nM, time (day): 6) 0.581 and 0.558; (100 nM, time (day): 3) 0.399 and 0.427; (100 nM, time (day): 4) 0.502 and 0.474. Further, the “growth inhibition” value (100 nM, time (day): 5) is 0.502 and 0.482; the “growth inhibition” value (100 nM, time (day): 6) was 0.484 and 0.467.

For the compound `CC[C@]1(O)C[C@@H]2CN(CCc3c([nH]c4ccccc34)[C@@](C(=O)OC)(c3cc4c(cc3OC)N(C)[C@H]3[C@@](O)(C(=O)OC)[C@H](OC(C)=O)[C@]5(CC)C=CCN6CC[C@]43[C@@H]65)C2)C1` [Vinblastine], the “growth inhibition” value is 0.383 (10 nM, time (day): 3); 0.503 (10 nM, time (day): 4); 0.523 (10 nM, time (day): 5); 0.53 (10 nM, time (day): 6); 0.574 (100 nM, time (day): 3); 0.643 (100 nM, time (day): 4). Moreover, the “growth inhibition” value worked out at 0.659 (100 nM, time (day): 5) and 0.668 (100 nM, time (day): 6).

On to `CNC(=O)c1ccccc1Sc1ccc2c(/C=C/c3ccccn3)n[nH]c2c1` [Axitinib], for which the “growth inhibition” value worked out at 0.405 (10 nM, time (day): 3); 0.507 (10 nM, time (day): 4); 0.522 (10 nM, time (day): 5); 0.533 (10 nM, time (day): 6); 0.439 (100 nM, time (day): 3); 0.479 (100 nM, time (day): 4). Further, the “growth inhibition” value came out at 0.492 (100 nM, time (day): 5) and 0.484 (100 nM, time (day): 6).
